Sampled rows, rich in hits. Any-hit rate of the full collection: about 10%.
GLS inhibitor = glutaminase GLS (human) inhibition; Potency, µM (series often up to 45.5 µM), without a hit: top-dose activity change, negative = inhibition, most hits filed as inhibitors; hit rate 0.21% among 410,000; GLS enzymatic activity, qHTS titration; AID 624170; also: % is scaled to controls: 0 for no effect and ±100 for the full control effect
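Read-out is an Amplex red fluorescence increase coupled through glutamate oxidase and HRP, measured before and after 30 min room-temperature incubation. hKGA is in 45 mM KH2PO4 (pH 8.2) with 0.02% Tween-20; glutamine added as 1mM solution.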
L3MBTL1 inh = L3MBTL1 (human) inhibition. AlphaScreen L3MBTL1–H3K9me1 peptide binding. Potency, µM (highest dose often 57.1 µM), for the others: at the highest dose activity, negative = inhibition, most hits filed as inhibitors. hit rate 0.66% among 230,000; also: % is scaled to controls: 0 for no effect and ±100 for the full control effect; nearly all actives have a fitted effect of over 60% in size
Target sequence (Q9Y468 whole entry, looked up): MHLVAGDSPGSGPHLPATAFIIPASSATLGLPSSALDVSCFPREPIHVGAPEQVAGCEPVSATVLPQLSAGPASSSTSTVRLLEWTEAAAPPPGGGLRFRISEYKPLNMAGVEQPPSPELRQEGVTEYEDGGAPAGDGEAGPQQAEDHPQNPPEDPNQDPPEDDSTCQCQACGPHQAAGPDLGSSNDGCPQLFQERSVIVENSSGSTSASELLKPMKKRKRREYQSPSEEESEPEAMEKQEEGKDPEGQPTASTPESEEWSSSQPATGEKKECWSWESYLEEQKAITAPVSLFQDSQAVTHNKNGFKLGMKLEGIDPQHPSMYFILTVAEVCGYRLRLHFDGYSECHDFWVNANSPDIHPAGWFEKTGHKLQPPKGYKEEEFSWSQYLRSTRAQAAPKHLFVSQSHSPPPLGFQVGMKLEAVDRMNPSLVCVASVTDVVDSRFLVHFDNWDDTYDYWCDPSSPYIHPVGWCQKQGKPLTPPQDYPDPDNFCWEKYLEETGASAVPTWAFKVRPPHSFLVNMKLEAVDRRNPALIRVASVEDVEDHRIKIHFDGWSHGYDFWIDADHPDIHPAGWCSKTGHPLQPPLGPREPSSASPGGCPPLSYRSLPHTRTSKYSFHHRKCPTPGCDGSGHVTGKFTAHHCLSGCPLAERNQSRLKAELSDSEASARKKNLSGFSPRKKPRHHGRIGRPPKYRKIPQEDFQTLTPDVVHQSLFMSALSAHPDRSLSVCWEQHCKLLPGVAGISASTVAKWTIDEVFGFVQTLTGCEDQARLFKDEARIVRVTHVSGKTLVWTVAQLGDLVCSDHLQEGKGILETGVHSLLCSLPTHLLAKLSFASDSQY
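AlphaScreen proximity signal between nickel-chelate acceptor and streptavidin donor beads (final 10 ug/mL) reports binding of 50 nM L3MBTL1 to 75 nM biotin-H3 K9me1 peptide; complex incubated with compounds 30 min at room temperature; cefsulodin titration as control.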
JMJD2A Tudor inh = blocks the human JMJD2A Tudor domain; Potency, µM (titrated, usually from 114 µM), without a hit: top-dose activity change, negative = inhibition, actives largely listed as inhibitors; AID 504339; hit rate 4.4% among 390,000; AlphaScreen JMJD2A-Tudor / H3K4me3 peptide binding; also: % is scaled to controls: 0 for no effect and ±100 for the full control effect; nearly all actives have a fitted effect of over 50% in size
G9a inh = inhibitors of human histone lysine methyltransferase G9a; hit rate 8.8% among 350,000; AID 504332; Q96KQ7; G9a H3K9 monomethylation, AlphaScreen, 2 h; Potency, µM (top dose mostly 102 µM), inactives show top-dose activity, negative = inhibition, actives largely listed as inhibitors; also: % is scaled to controls: 0 for no effect and ±100 for the full control effect; nearly all actives have a fitted effect of over 75% in size
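Step 1: enzyme (final 20 nM) with compound, 15 min RT. Step 2: substrate peptide 500 nM and SAM 20 uM, 2 h RT. Step 3: anti-H3K9me1 antibody and AlphaScreen beads, 10 min, then plate read.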
BAZ2B block = inhibitors of human BAZ2B bromodomain. Q9UIF8. hit rate 4.4% among 360,000. Potency, µM (highest dose often 114 µM), without a hit: top-dose activity change, negative = inhibition, actives largely listed as inhibitors. AID 504333. AlphaScreen BAZ2B-H3K14Ac peptide displacement; also: % is scaled to controls: 0 for no effect and ±100 for the full control effect; nearly all actives have a fitted effect of over 60% in size
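BAZ2B (50 nM) with biotin-H3(5-23)K14Ac peptide (50 nM) in PBS pH 7.4, 0.01% Tween-20, preformed 30 min, then compound 30 min at room temperature; top concentration 110uM. AlphaScreen streptavidin donor/nickel chelate acceptor beads (10 ug/mL final), 20 min dark, signal read.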
HP1b binding inh = inhibitors of HP1-beta chromodomain binding to methylated histone tails; P83916; AlphaScreen HP1-beta / biotin-H3K9me3 peptide binding; Potency, µM (highest dose often 114 µM), without a hit: top-dose activity change, negative = inhibition, most hits filed as inhibitors; hit rate 0.56% among 390,000; also: nearly all actives have a fitted effect of over 70% in size
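AlphaScreen: HP1-beta (50 nM) preformed 30 min with biotin-H3(1-18)K9me3 peptide (50 nM) in PBS pH 7.4, 0.01% Tween-20. Compound added for 30 min at RT, then streptavidin donor/nickel chelate acceptor beads (10 ug/mL) for 30 min.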
* = called active by the depositor; [ ] = another dose, or the depositor's remark. Calls follow the shape of the dose curve; as a rule, active = well fitted curve in the direction sought with a large enough effect; inconclusive = small, poorly fitted or top-dose-only effect, or another doubt; inactive = no such curve, though single readings can be large; an effect the other way counts as inactive or inconclusive. Potency is read from the fitted curve at half-maximal effect.

`O=C(NNc1ccc(Cl)cc1)C1CCC1` gave GLS inhibitor inconclusive, L3MBTL1 inh 6%, JMJD2A Tudor inh -19%, G9a inh 18µM*, BAZ2B block -2% and HP1b binding inh 53%.
Screening CCN(CC)S(=O)(=O)c1ccc(N2CCOCC2)c(NC(=O)c2ccc(N3CCCC3=O)cc2)c1 returned GLS inhibitor 6%, L3MBTL1 inh -6%, JMJD2A Tudor inh -14%, G9a inh 50µM*, BAZ2B block -1% and HP1b binding inh 16%.
For CCCCCCCN(c1ccccc1)[C@@H]1C[C@H]2CCCC(=O)N3CC[C@@H](C1)[C@@H]23 the results were GLS inhibitor 28%, JMJD2A Tudor inh 45µM* and HP1b binding inh -13%.
Screening CCC(=O)Nc1nc(C)nc(C)c1C(C)=O returned GLS inhibitor 1%, L3MBTL1 inh 0%, JMJD2A Tudor inh -16%, G9a inh 45µM*, BAZ2B block -21% and HP1b binding inh 8%.
`COc1ccc(/C=C/C(=O)Nc2ccc(Cl)c(Cl)c2)cc1` gave GLS inhibitor -1%, JMJD2A Tudor inh -5%, G9a inh 7%[59 µM], BAZ2B block 3% and HP1b binding inh 25%.
For Cc1ccc(-c2noc(C(C)NS(=O)(=O)c3ccc(C)cc3)n2)cc1 (stereo not given) the results were GLS inhibitor 2%, JMJD2A Tudor inh 1%, G9a inh 7%[59 µM], BAZ2B block 10% and HP1b binding inh 30%.
Screening Cc1nnc(NC(=O)COc2ccc3c(C)cc(=O)oc3c2)s1 returned GLS inhibitor 18%, JMJD2A Tudor inh -22%, G9a inh 8.9µM*, BAZ2B block inconclusive and HP1b binding inh 6%.
Cc1cc(-c2onc3ccc(Cl)cc23)ccc1O was read as GLS inhibitor -1%, JMJD2A Tudor inh 21%, G9a inh 40µM*, BAZ2B block -2% and HP1b binding inh 45%.
`NC(=O)c1ccc2c(=O)n3c(-c4cc(Cl)c(N)c(Cl)c4)csc3nc2c1` gave GLS inhibitor -15%, JMJD2A Tudor inh 71µM*, G9a inh inconclusive, BAZ2B block inconclusive and HP1b binding inh 75%.
`COc1ccc(Cl)cc1-n1c(N)c(C(N)=O)sc1=S` gave GLS inhibitor -13%, L3MBTL1 inh 0%, JMJD2A Tudor inh inconclusive, G9a inh 8.9µM*, BAZ2B block -2% and HP1b binding inh inconclusive.
Screening Cn1ccc(-c2ccccc2)n1 returned GLS inhibitor 1%, L3MBTL1 inh -7%, JMJD2A Tudor inh -5%, G9a inh 17%, BAZ2B block 1% and HP1b binding inh 38%.
For Cc1ccc(NC(=O)C(=O)NCC(c2ccc3c(c2)OCO3)N2CCN(C)CC2)cc1C (stereo not given) the results were GLS inhibitor 2%, JMJD2A Tudor inh -11%, G9a inh 3%[59 µM], BAZ2B block -1% and HP1b binding inh 11%[57 µM].
Cc1cccc(C(=O)Oc2csc(=S)n2C(=O)c2cccc(C)c2)c1 was read as GLS inhibitor inconclusive, L3MBTL1 inh -7%, JMJD2A Tudor inh inconclusive, G9a inh 1.6µM*, BAZ2B block inconclusive and HP1b binding inh -30%.
Screening O=C(O)CN1C(=O)/C(=C\c2cc(Br)ccc2OCc2ccc(F)cc2)SC1=S returned GLS inhibitor 10%, JMJD2A Tudor inh inconclusive, G9a inh 45µM*, BAZ2B block 56µM* and HP1b binding inh inconclusive.
COc1ccc(CCNC(=O)c2cc3c(=O)oc4ccc(C)cc4c3s2)cc1OC was read as GLS inhibitor -2%, JMJD2A Tudor inh -1%, G9a inh 6%[59 µM], BAZ2B block -3% and HP1b binding inh 27%.
Cc1nn(CC(=O)NC2C(=O)N3C(C(=O)O)=C(CSc4nnnn4C)CSC23)cc1Br (stereo not given) was read as GLS inhibitor -11%, JMJD2A Tudor inh 0%, G9a inh 40µM*, BAZ2B block inconclusive and HP1b binding inh 49%.
For Cc1cccc(NC(=O)CN2C(=O)S/C(=C\c3ccc(O)c([N+](=O)[O-])c3)C2=O)c1 the results were GLS inhibitor 0%, JMJD2A Tudor inh 50µM*, G9a inh 35µM*, BAZ2B block inconclusive and HP1b binding inh -24%.
CC1Cc2cc(S(=O)(=O)CCC(=O)Nc3ccc(F)cc3Cl)ccc2N1C(=O)C1CC1 (stereo not given) was read as GLS inhibitor -1%, JMJD2A Tudor inh -1%, G9a inh -1%[59 µM], BAZ2B block -12% and HP1b binding inh 40%.
`COc1ccc(S(=O)(=O)N2CCC(C(=O)NC(C)c3ccccc3)CC2)cc1` (stereo not given) gave GLS inhibitor -1%, JMJD2A Tudor inh -1%, G9a inh 5%[59 µM], BAZ2B block 1% and HP1b binding inh 39%.
For CCCCn1c(N)c(N(CCC(C)C)C(=O)c2ccc(N3CCCC3=O)cc2)c(=O)[nH]c1=O the results were GLS inhibitor -3%, L3MBTL1 inh 1%, JMJD2A Tudor inh 3%, G9a inh 35µM*, BAZ2B block 7% and HP1b binding inh 26%.
For COc1cc(NC(=O)C2CCN(S(=O)(=O)c3c(C)noc3/C=C/c3c(C)cc(C)cc3C)CC2)cc(OC)c1 the results were GLS inhibitor 6%, JMJD2A Tudor inh -13%, G9a inh 0%[59 µM], BAZ2B block 0% and HP1b binding inh 16%[57 µM].
`CC(=O)CSc1nsc(SCC(C)=O)c1C#N` gave GLS inhibitor 8%, L3MBTL1 inh -7%, JMJD2A Tudor inh -30%, G9a inh 8.9µM*, BAZ2B block -2% and HP1b binding inh -8%.
For c1csc(CNc2ccc3c(c2)OCCO3)c1 the results were GLS inhibitor 10%, L3MBTL1 inh -3%, JMJD2A Tudor inh inconclusive, G9a inh 3.5µM*, BAZ2B block 50µM* and HP1b binding inh 3%.
For CC(C)(C)c1ccc(C(=O)NCCc2csc3nc(-c4ccccc4F)nn23)cc1 the results were GLS inhibitor 6%, JMJD2A Tudor inh -27%, G9a inh 0%[59 µM], BAZ2B block -13% and HP1b binding inh 12%[57 µM].
CC(=O)NCCNc1ncncc1-c1ccc(N(C)C)cc1 was read as G9a inh 9%[0.501 µM].

Screening results deposited in PubChem by National Center for Advancing Translational Sciences (NCATS).
